Screening results deposited in PubChem by National Center for Advancing Translational Sciences (NCATS).
In the library only some 5.7% were active in any assay of this set; here they are far more common.
TGFb inhibitor: blocks TGF-b signaling | Potency, µM (doses to about 46.1 µM), for the others: top-dose activity, negative = inhibition, actives largely listed as inhibitors | HepG2 CAGA-GFP TGF-b/SMAD3 reporter, GFP fluorescence, 18 h; TGF-beta stimulated, 500 pg/mL final | hit rate 1.2% among 410,000; note: potency is the fitted concentration of half-maximal effect; % is set by controls: 0 for no effect and ±100 for the full control effect; nearly all actives have a fitted effect of over 65% in size
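HEPG2 CAGA-GFP reporter cells (1000/well, DMEM with 1% FBS) received compounds, then recombinant TGF-beta at 500 pg/mL final for 18 hours at 37 degrees C. Per-cell GFP summed per well was normalised to unstimulated and stimulated DMSO controls before curve fitting.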
IL1B secr inh: blocks inflammasome-driven IL-1 beta release; hit rate 4.7% among 360,000; AID 743279; activity change, % at 57.5 µM; THP-1 LPS/ATP IL-1B secretion, AlphaLISA, 16 h; hits give low values; in the data active = activity change below about -50%; inconclusive = mostly about -30% to -49%; note: % is set by controls: 0 for no effect and ±100 for the full control effect
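Secreted IL-1B measured by AlphaLISA bead assay after 16 h compound exposure of THP-1 cells; compounds (final up to 57.5 uM) added 1 h before LPS (250 ng/mL) and ATP (1.25 mM) stimulation; lower signal means less secretion.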
ATXN2 expr inh: ATXN2 expression inhibition; HEK-293 ATXN2-luciferase reporter, luminescence, 24 h; Potency, µM (titrated, usually from 57 µM), for inactives: top-dose activity change, negative = inhibition, most hits filed as inhibitors; hit rate 0.72% among 360,000; AID 1745845; note: potency is the fitted concentration of half-maximal effect; % is set by controls: 0 for no effect and ±100 for the full control effect; nearly all actives have a fitted effect of over 55% in size
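qHTS (up to 57 uM final) was run with 24 h compound exposure of reporter cells at 37 °C. Each well was multiplexed: SteadyGlo luminescence measured ATXN2-luciferase expression after a fluorogenic Gly-Phe-AFC viability readout (25 uM final).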
HepG2 tox-1: kills HepG2 cells in TGF-b inhibitor counter-screen; Potency, µM (series often up to 46.1 µM), for inactives: at the top dose activity change, negative = cytotoxicity, actives largely listed as cytotoxic; hit rate 0.76% among 410,000; AID 588856; HepG2 CAGA-GFP viability, ATP luminescence, 18 h; note: potency is the fitted concentration of half-maximal effect
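CellTiter-Glo luminescence gave cytotoxicity after 18 hours at 37 degrees C. The cells were HepG2 CAGA-GFP in 1% FBS DMEM, stimulated with 500 pg/mL TGF-beta after compound addition. %Activity was normalised to no-cell wells (complete cell-killing) and DMSO (no toxicity), and curves were fitted and classified.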
ATXN viability: cell viability loss in ATXN counter-screen. S2 cells (HEK-293 line with an ATXN2-luciferase reporter) viability, CellTiter-Fluor protease fluorescence, 24 h. Potency, µM (doses to about 56.7 µM), hits mostly cytotoxic. hit rate 0.49% among 400,000; note: potency is the fitted concentration of half-maximal effect; nearly all actives have a fitted effect of over 40% in size
TGFb CAGA inh: confirmation of TGF-b signaling inhibitors in HepG2 reporter cells. shares compounds with TGFb inhibitor. HepG2 CAGA-GFP TGF-b reporter, GFP fluorescence, 18 h; cells stimulated with TGF-beta, 500 pg/mL. Potency, µM (titrated, usually from 46.1 µM), inactives show top-dose activity, negative = inhibition, actives largely listed as inhibitors. hit rate 63% among 1,600; note: potency is the fitted concentration of half-maximal effect; % is set by controls: 0 for no effect and ±100 for the full control effect; nearly all actives have a fitted effect of over 65% in size
HepG2 tox-2: toxic to HepG2 cells in TGF-b counterscreen | shares compounds with TGFb inhibitor | HepG2 CAGA-GFP viability, ATP luminescence, 18 h; cells stimulated with TGF-beta, 500 pg/mL | Potency, µM (titrated, usually from 46.1 µM), inactives show at the highest dose activity, negative = cytotoxicity, hits mostly inhibitors | hit rate 27% among 1,600; note: potency is the fitted concentration of half-maximal effect; % is set by controls: 0 for no effect and ±100 for the full control effect; nearly all actives have a fitted effect of over 70% in size
TGFb CCL64 inh: blocks TGF-b signaling in CCL64 reporter cells | Potency, µM (top dose mostly 46.1 µM), for the others: at the highest dose activity, negative = inhibition, usual class: inhibitors | hit rate 41% among 1,600 | CCL64 CAGA-GFP reporter, TGF-b stimulated, GFP fluorescence, 18 h | shares compounds with TGFb inhibitor; note: potency is the fitted concentration of half-maximal effect; nearly all actives have a fitted effect of over 65% in size
COP TGFb inh: blocks TGF-b signaling in HepG2 COP reporter; shares compounds with TGFb inhibitor; hit rate 3% among 1,600; AID 720537; HepG2 COP-GFP TGF-b reporter, GFP fluorescence, 18 h; cells stimulated by added recombinant TGF-beta; Potency, µM (series often up to 46.1 µM), inactives show at the highest dose activity, negative = inhibition, hits mostly inhibitors; note: potency is the fitted concentration of half-maximal effect; nearly all actives have a fitted effect of over 70% in size
* marks the source's active call; other numbers are inactive results; i = inactive; ? = inconclusive; / = not tested or not shown; ! = not confirmed by another sample. Unless noted, calls come from the whole dose curve; as a rule, active = well fitted curve in the direction sought with a large enough effect; inconclusive = small, poorly fitted or top-dose-only effect, or another doubt; inactive = no such curve, though single readings can be large; an effect the other way counts as inactive or inconclusive.

SMILES	TGFb inhibitor	IL1B secr inh	ATXN2 expr inh	HepG2 tox-1	ATXN viability	TGFb CAGA inh	HepG2 tox-2	TGFb CCL64 inh	COP TGFb inh
c1ccc(C2(N3CCCCC3)CCCCC2)cc1	11.7%	14.8	-7.2%	1.5%	i	/	/	/	/
Cc1nn(-c2ccccc2)c2c1P(=O)(O)/C(=C1\N(C)c3ccccc3C1(C)C)C=N2	1.1%	?	0.2%	-38.1%	i	/	/	/	/
CCC1(OC(=O)CN)C(=O)OCc2c1cc1n(c2=O)Cc2cc3ccccc3nc2-1 (configuration not stated)	2.24µM*	-98.4*	0.0095µM*	-20.1%	/	1.16µM*	0.581µM*	2.31µM*	9.1%
C[C@H]1CCC/C=C/[C@@H]2C[C@H](O)C[C@H]2[C@H](O)/C=C/C(=O)O1	0.126µM*!	-52.9*	?	-31.8%	i	0.116µM*	?	?	63.9%
O=C1NCN(c2ccccc2)C12CCN(C(c1cc3ccccc3o1)c1nnnn1C1CCCCC1)CC2 (configuration not stated)	10µM*	?	?	-110.6%	?	18.4µM*	?	23.1µM*	?
O=Cc1cn(Cc2ccccc2F)c2ccccc12	0.891µM*	?	?	-27.6%	i	0.461µM*	1.03µM*	0.1%	-6.0%
CC(=NCCc1c[nH]c2ccccc12)c1c(O)n(Cc2ccccc2)c(=O)[nH]c1=O	11.2µM*	?	?	31.2%	i	20.6µM*	-27.8%	?	-4.2%
CCOC(=O)[C@]12Cc3ccccc3[C@H]1N(CCC(=O)OC)C(=O)c1ccccc12	/	/	-13.7%	/	?	/	/	/	/
COc1ccc(NC(=O)CCn2cnc3onc(-c4ccc(F)cc4)c3c2=O)cc1OC	?	/	?	-19.9%	?	/	/	/	/
CCN(CC)C(C)C(=O)c1ccccc1 (configuration not stated)	/	/	6.7%	/	i	/	/	/	/
CC(=O)c1cn(Cc2ccccc2F)c2ccccc12	?	-3.7	-33.9%	-67.8%	i	/	/	/	/
CCCCn1c(N)c(C(=O)NCc2cccs2)c2nc3ccccc3nc21	10µM*	-58.0*	-30.1%	-81.7%	i	?	-25.1%	?	6.1%
Cc1[nH]c2ccc(OC(F)(F)F)cc2c1CCNCc1ccc(Cl)cc1	10µM*	-97.4*	20µM*	11.2µM*	?	?	?	?	?
CC(=O)OC1(C)CC(C)C(=O)C(C(O)CC2CC(=O)NC(=O)C2)C1 (configuration not stated)	-91.9%	-108.9*	0.0299µM*	-32.6%	?	0.0517µM*	0.13µM*	0.0206µM*	4.9%
CC(=O)OC[C@]12CCC(C)=C[C@H]1O[C@@H]1[C@H](O)[C@@H](OC(C)=O)[C@@]2(C)[C@]12CO2	-87.8%	-105.7*	-70.7%	-12.8%	i	0.0366µM*	0.146µM*	0.0366µM*	-6.9%
NC(=Nc1ccccc1)Nc1ccccc1	8.91µM*	20.6	8.3%	-7.7%	?	9.2µM*	?	?	43.6%
COc1ccc(-c2nn(-c3ccccc3)cc2C(=O)N2c3ccc(C)cc3C3CN(C)CCC32)cc1 (configuration not stated)	10µM*	?	-26.1%	-42.0%	i	-6.6%	-25.3%	?	7.8%
COc1ccccc1N1CCN(C(=O)c2cc3c(-c4ccccc4F)nn(C)c3s2)CC1	?	/	?	16.0%	/	/	/	/	/
O=c1c2ccccc2nc(/C=C/c2ccccc2O)n1-c1ccc(Br)cc1	-28.8%	/	/	-40.8%	/	/	/	/	/
COc1ccc(-n2nnnc2C(CCc2ccccc2)N2CCC(n3c(=O)[nH]c4ccccc43)CC2)cc1 (configuration not stated)	11.2µM*	/	?	-20.3%	10µM*	?	-27.6%	?	7.8%
c1ccc2c(CN3CCCCCCC3)c[nH]c2c1	?	14.8	-10.0%	-26.0%	?	20.6µM*	23.1µM*	8.2µM*	-3.9%
CCCc1nc2ccc(Br)cc2c(=O)n1-c1ccc([N+](=O)[O-])c(C(F)(F)F)c1	7.08µM*	?	-35.2%	-30.7%	i	?	-26.7%	?	-0.6%
CCOC(=O)c1c(C)n(Cc2ccccc2)c2ccc(OCC(O)Cn3nc(C)cc3C)cc12 (configuration not stated)	14.1µM*	?	-18.1%	-9.8%	?	20.6µM*	?	14.6µM*	40.2%
OC(c1ccccc1)(c1ccccc1)C1CCNCC1	1.4%	-18.8	8.5%	20.6%	i	/	/	/	/
Cc1ccc(NC(=O)COC(=O)/C=C/c2ccco2)cc1S(=O)(=O)N(C)C	?	31.2	0.9%	-7.0%	i	/	/	/	/
CC1=C(N2CC2)C(=O)C(CO)=C(N2CC2)C1=O	0.316µM*	-99.4*	0.119µM*	-110.4%	2.67µM*	0.103µM*	0.206µM*	-113.1%	-86.5%
Cc1nn(Cc2ccccc2)c(C)c1C(=O)NCc1ccccc1	35.2%	-10.1	-16.3%	1.4%	i	/	/	/	/
CCCC1CCCCN1 (configuration not stated)	/	/	10.7%	/	i	/	/	/	/
C[C@]12CC[C@@H]3[C@@H](CCC4=CC(=O)CC[C@@H]43)[C@@H]1CC[C@@H]2OC(=O)CCc1ccccc1	/	/	14.0%	/	i	/	/	/	/
